One test concerns the target SLC6A17. Nature of the test: pooled miR-30 sensor sort-seq; sequence = guide strand. Particulars: shRNA.
For TATATAGTGCCACACACCGATG, the sensor-assay potency score (higher = more potent) is -1.62. Sequence TTGTAGGACACGGAGAGGGTGT came in with a sensor-assay potency score (higher = more potent) of -0.674. Still for that read-out and setting: the figure for AAGAAGAACATGACGGACCAGA is 0.0729; for TAGTGCCACACACCGATGCTGC it is -1.34. With TTCTTGGTTCCATAAATCCAGG, the sensor-assay potency score (higher = more potent) was -1.41.

Sequence TACATCTCCATGTAGTCCTTTG gave a sensor-assay potency score (higher = more potent) of -1.15. TTTCTCAGCATTCTCGACCACA showed a sensor-assay potency score (higher = more potent) of -0.65.

Another test deals with SLC6A18. Described as above. Particulars: shRNA.
The sequence TTCAGTGTCTGCCGGTACCAGA yielded a sensor-assay potency score (higher = more potent) of -1.1. ATTAGTTGCTTTGAACCCCAGG displayed a sensor-assay potency score (higher = more potent) of -0.521.

ATTGTCGAAAATCTCCAGCCAG showed a sensor-assay potency score (higher = more potent) of -0.569. TTGTATCTCAGTGGCTTCCAGA: the sensor-assay potency score (higher = more potent) is -0.724. In turn, TGAAGTAAATCACCTTCCCTGT displayed a sensor-assay potency score (higher = more potent) of -0.768. On the same count and under the same terms, the figure for TAAACGACACCCACAACCTCGA is -0.526; for TAGAGCTTCTCCTGACGCGAGG it is -1.31. Still for that read-out and setting: the figure for TTGTCGAAAATCTCCAGCCAGT is -1.14; for ATGGTGTTGTAGTACAGGCTGA it is -0.98; for TTGTAGTACAGGCTGATCAGGA it is -0.436. In turn, TGAACAAGTAGATGAGTCCTTT had a sensor-assay potency score (higher = more potent) of -0.149.

The target of a further test is SLC6A3. Described as above. Conditions: shRNA.
Sequence TATTCTTGTAAACAAAAACTGC registered a sensor-assay potency score (higher = more potent) of -1.01. In turn, TATTGATGTGGCACGCACCTGA yielded a sensor-assay potency score (higher = more potent) of -0.154. Consider TTGTTGGTGAACTTGTTGTAGC, for which the sensor-assay potency score (higher = more potent) was -0.855. On the same count and under the same terms, the figure for TAGCAGTTGTTGGTGAACTTGT is -0.216; for TAGATGATGAAGATCAGCCCTG it is -0.145.

The sequence TTTCCTGGTGAGACATACCAGG had a sensor-assay potency score (higher = more potent) of -1.03. On the same count and under the same terms, the figure for TTCGCAAACATAAAAACTGTTG is -1.05. The sequence TTGGTGAACTTGTTGTAGCTGG returned a sensor-assay potency score (higher = more potent) of 0.547. Same read-out and setting: the figure for TTACAGCAACACAAGACACGGC is 0.179; for TTTTTGTAGCACAGGTAGGGGA it is -0.961; for TTTTGTAGCACAGGTAGGGGAA it is -0.466. ATCTGCTGGATGTCGTCGCTGA gave a sensor-assay potency score (higher = more potent) of -0.478.

Another test addresses SLC7A11. The test is described as above. Conditions: shRNA.
Sequence TTTGTATCGAAGATAAATCAGC came in with a sensor-assay potency score (higher = more potent) of -1.16.

As for TAAAGTTCTGCGTTTGACCTTT, the sensor-assay potency score (higher = more potent) turned out to be 0.169. Still for that read-out and setting: the figure for TAATGGACCAAAGACTTCCAAA is -1.33; for TAATTAGCTGCATAACTCCAGG it is -0.703; for TAATACTTGAATCTCTTCCTGA it is 0.636.

On to TATATGTGTAATGACCTCCAGA, for which the sensor-assay potency score (higher = more potent) was -0.907. TTCAGTAACAAAGTTGAGGTAA yielded a sensor-assay potency score (higher = more potent) of 0.0391. For TTTAGGACCATCACTACAGTTA, the sensor-assay potency score (higher = more potent) is -0.265. On the same count and under the same terms, the figure for TTCTTCAGTAACAAAGTTGAGG is -0.835; for TACTTCTTCAGTAACAAAGTTG it is -0.481.

For the origin of these results see the OligoGym collection.
Further: reference of the scale not given here.
